Results taken from the supplement of paper PMC10121225.
Structures can show the parent of a compound that is named as a salt.

System: hN + hpA co-culture (H1 iNGN2 human neurons + human primary astrocytes)
Test: presynaptic density (SYNAPSIN1 puncta per MAP2 neurite area), Z-score vs DMSO controls; higher = more presynaptic puncta (synapse-promoting)
Conditions: 3 µM; 72 h
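Note: immunostained co-cultures imaged by high-content microscopy, Z-score per plate against mean and SD of 0.1% DMSO wells, compounds added on differentiation day 18, analysed day 21.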

SMILES	presynaptic density (Z-score)
CC(C)(C)c1nc(-c2cccc(NS(=O)(=O)c3c(F)cccc3F)c2F)c(-c2ccnc(N)n2)s1	0.941
Cc1nnc(C(C)C)n1C1C[C@H]2CC[C@@H](C1)N2CC[C@H](NC(=O)C1CCC(F)(F)CC1)c1ccccc1 (stereo in doubt) [Maraviroc]	-1.28
Cc1c(-c2ccc(O)cc2)n(Cc2ccc(OCCN3CCCCCC3)cc2)c2ccc(O)cc12 [Bazedoxifene HCl]	-0.982
CC(NC(=O)C(O)c1cc(F)cc(F)c1)C(=O)NC1C(=O)N(C)c2ccccc2-c2ccccc21 (stereo not drawn)	0.0312
Cc1[nH]c2ccccc2c1C1=C(NCCc2ccc(F)cc2)C(=O)N(C)C1=O	-0.562
O=C(NCCN1CCOCC1)c1ccc(Cl)cc1	0.253
COc1cccc(-c2cc(F)ccc2C2Cc3nc(N)nc(C)c3C(=O)N2)n1 (stereo not drawn)	2.18
CC(C)c1noc(N2CCC(COc3ccc(-c4ccc(S(C)(=O)=O)cc4)nc3)CC2)n1	0.0886
O=C(O)Cc1cccc(OCCCN(Cc2cccc(C(F)(F)F)c2Cl)CC(c2ccccc2)c2ccccc2)c1	-1.54
CCOC(=O)[C@H](CCc1ccccc1)N[C@@H](C)C(=O)N1C(=O)N(C)C[C@H]1C(=O)O [Imidapril HCl]	-0.0695
COc1cc2/c(=N/c3ccc(Br)cc3F)nc[nH]c2cc1OCC1CCN(C)CC1 [Vandetanib (ZD 6474)]	0.993
Cc1cc(OCCCS(C)(=O)=O)cc(C)c1-c1cccc(COc2ccc3c(c2)OC[C@H]3CC(=O)O)c1	-0.294
CCOc1nc2cccc(C(=O)O)c2n1Cc1ccc(-c2ccccc2-c2nnn[nH]2)cc1 [Candesartan]	0.323
CCCCCCCCCCCC1=C(O)C(=O)C=C(O)C1=O	-0.826
Cc1cccc(-c2nn3c(c2-c2ccnc4ccc(C(N)=O)cc24)CCC3)n1	0.336
CCc1c2c(nc3ccc(OC(=O)N4CCC(N5CCCCC5)CC4)cc13)-c1cc3c(c(=O)n1C2)COC(=O)[C@]3(O)CC [Irinotecan]	-0.725
CCc1cncnc1N1CCN(Cc2nc3ccc(C(F)(F)F)cc3[nH]2)CC1	-0.739
CC[C@@H]1C(=O)N(C)c2cnc(Nc3ccc(C(=O)NC4CCN(C)CC4)cc3OC)nc2N1C1CCCC1	-2.32
COc1cc2ncnc(Nc3ccc(Cl)cc3F)c2cc1OC	-0.982

SMILES	presynaptic density (Z-score)
CCCSc1nc(N[C@@H]2C[C@H]2c2ccc(F)c(F)c2)c2nnn([C@@H]3C[C@H](OCCO)[C@@H](O)[C@H]3O)c2n1 [Ticagrelor]	-0.848
N#CC[C@H](C1CCCC1)n1cc(-c2ncnc3[nH]ccc23)cn1	0.202
CC1(C)CCC(CN2CCN(c3ccc(C(=O)NS(=O)(=O)c4ccc(NCC5CCOCC5)c([N+](=O)[O-])c4)c(Oc4cnc5[nH]ccc5c4)c3)CC2)=C(c2ccc(Cl)cc2)C1	-1.11
CCCCN1CCCCC1C(=O)Nc1c(C)cccc1C (stereo not drawn) [Bupivacaine HCl]	-0.239
O=C(Nc1ccccc1Br)N[C@@H]1CCN(c2ccc(C(F)(F)F)cn2)C1	-1.47
CCc1c2c(nc3ccc(O)cc13)-c1cc3c(c(=O)n1C2)COC(=O)[C@]3(O)CC	0.761
CCN(CC)CCNC(=O)c1cc(Cl)c(N)cc1OC [MetoclopraMide HCl]	0.023
C[C@@H](Oc1cc(-n2cnc3ccc(CN4CCN(C)CC4)cc32)sc1C(N)=O)c1ccccc1C(F)(F)F	-1.83
Cc1cnc(NC(=O)Nc2cc(Br)c(C)cc2OC[C@@H]2CNCCO2)cn1	-0.602
CCc1cccc2c3c([nH]c12)C(CC)(CC(=O)O)OCC3 (stereo not drawn) [Etodolac]	-1.87
COCCOc1ccc2c(c1)ncn2-c1ccc2cccc(N3CCC(N)CC3)c2n1	-0.271
NC(=O)Nc1cc(-c2cccc(F)c2)sc1C(=O)N[C@H]1CCCNC1	0.58
C/C(=C\C(=O)Nc1ccccc1C(=O)O)c1ccc2ccccc2c1	-1.34
N#Cc1ccc(C(c2ccc(C#N)cc2)n2cncn2)cc1	0.0621
Cc1ccc(C(=O)N(CCCN)[C@@H](c2oc3cc(Cl)ccc3c(=O)c2Cc2ccccc2)C(C)C)cc1	-3.49
COc1ccccc1OCCNCC(O)COc1cccc2[nH]c3ccccc3c12 (stereo not drawn)	-1.2
CC(C)(Cc1ccc2ccccc2c1)NC[C@@H](O)COc1cccc(Cl)c1C#N	-2.26
Cc1nc(C(=O)NCC(=O)O)c(O)c2ccc(Oc3ccccc3)cc12	0.792
CC(C)C[C@H](NC(=O)CNC(=O)c1cc(Cl)ccc1Cl)B(O)O	-3.07
